This is one part of a sample in which hits are shown more often than they occur.
ERp5 block = ERp5 (human) disulfide isomerase inhibition; Q15084; ERp5 insulin aggregation, absorbance 650 nm, 90 min; inhibition, % at 9.99 µM; hit rate 0.05% among 350,000;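 active = mean replicate inhibition above about 25%, with every replicate also reaching it, limit read from the data, passing the limit was not always enough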
SIRT5 inh = blocks human SIRT5 desuccinylation of peptide. Q9NXA8. Purified SirT5, succinyl-peptide AMC, trypsin-coupled fluorescence. inhibition, % at 15 µM. hit rate 1.1% among 330,000; in the data active = inhibition above about 15%
ERAP1 HTS inh = inhibitors of human ERAP1 aminopeptidase. inhibition, % at 10.7 µM. hit rate 0.15% among 340,000. recombinant ERAP1, Leu-AMC fluorescence, 60 min. Q9NZ08;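 active = mean replicate inhibition of at least 30%, or all replicates individually reaching that 30% level; inactive = mean below 30% and not every replicate reaching it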;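 note: 0% = neutral control wells and 100% = L-leucinethiol positive control wells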
Target sequence (Q9NZ08 whole entry, looked up): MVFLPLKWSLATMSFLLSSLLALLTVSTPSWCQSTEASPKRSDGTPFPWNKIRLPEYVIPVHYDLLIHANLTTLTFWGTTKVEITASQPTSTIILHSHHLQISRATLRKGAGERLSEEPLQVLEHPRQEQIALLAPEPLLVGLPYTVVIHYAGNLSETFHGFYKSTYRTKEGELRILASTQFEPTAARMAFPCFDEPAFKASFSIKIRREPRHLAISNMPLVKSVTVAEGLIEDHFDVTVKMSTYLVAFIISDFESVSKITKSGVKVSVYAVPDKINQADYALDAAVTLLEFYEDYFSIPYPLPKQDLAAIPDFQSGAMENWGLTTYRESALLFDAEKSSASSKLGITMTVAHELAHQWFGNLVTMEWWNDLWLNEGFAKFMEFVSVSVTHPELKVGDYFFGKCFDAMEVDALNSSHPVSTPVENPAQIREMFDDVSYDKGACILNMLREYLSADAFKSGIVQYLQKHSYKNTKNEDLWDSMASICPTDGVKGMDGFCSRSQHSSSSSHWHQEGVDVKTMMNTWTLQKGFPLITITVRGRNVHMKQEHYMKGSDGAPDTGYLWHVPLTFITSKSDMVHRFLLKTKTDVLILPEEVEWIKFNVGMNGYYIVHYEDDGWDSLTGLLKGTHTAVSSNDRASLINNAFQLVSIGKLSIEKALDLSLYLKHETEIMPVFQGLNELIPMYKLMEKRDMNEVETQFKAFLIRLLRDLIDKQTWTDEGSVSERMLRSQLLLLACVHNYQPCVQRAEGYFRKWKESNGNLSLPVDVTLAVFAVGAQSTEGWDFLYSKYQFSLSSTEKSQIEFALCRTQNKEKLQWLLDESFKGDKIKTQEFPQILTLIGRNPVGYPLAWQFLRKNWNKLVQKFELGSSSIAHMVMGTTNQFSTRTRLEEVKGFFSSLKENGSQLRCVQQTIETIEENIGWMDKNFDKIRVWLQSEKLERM
PDI turbidity = blocks human protein disulfide isomerase activity. inhibition, % at 10 µM. P07237. hit rate 0.052% among 350,000. PDI insulin aggregation turbidity, A650, 90 min. AID 588391;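 active = mean inhibition across replicates of 30% or more, whatever share of single replicates reach that level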
HDAC3 inhib = inhibitors of human histone deacetylase 3; O15379; recombinant HDAC3, fluorogenic peptide/trypsin coupled, fluorescence; inhibition, % at 8.3 µM; hit rate 0.15% among 320,000; in the data active = inhibition above about 26%, passing the limit was not always enough
Numbers without * were called inactive; . = not tested or not shown.

SMILES	ERp5 block	SIRT5 inh	ERAP1 HTS inh	PDI turbidity	HDAC3 inhib
O=C(NC1CCCCC1)[C@@H]1[C@@H](CO)[C@@H]2Cn3c(cccc3=O)[C@@H]2N1CC1CCCC1	0	21*	5	.	.
CCN(CC(=O)Nc1ccccc1C(F)(F)F)C(=O)Cn1c(=O)cnc2ccccc21	-2	0	32*	2	0
Cc1cccc2c(N=O)c(O)n(CCc3ccccc3)c12	5	16*	-1	4	6
O=C(COc1ccccc1)NCC(c1ccco1)N1CCN(c2ccc(F)cc2)CC1 (stereo not drawn)	3	19*	0	-2	0
CC(=O)N1CCn2c3c(c4cc(C)ccc42)CCCC31 (stereo not drawn)	-9	-2	2	7	-1
COc1ccc(S(=O)(=O)Nc2ccc3c(c2)C(=O)N([C@@H](C)CO)C[C@@H](C)[C@@H](CN(C)CC2CC2)OCCCC[C@@H](C)O3)cc1	18	8	0	.	.
CC(=O)N(C)C[C@H]1Oc2ncc(C#CCC3CCCC3)cc2C(=O)N([C@H](C)CO)C[C@@H]1C	2	0	-3	.	.
O=C(Nc1cccc(Cl)c1)N1C[C@@H]2[C@H](c3ccccc31)[C@@H](CO)N2C(=O)C1CC1	-4	1	-3	.	.
CC(C)CCCCCCNC(=S)Nc1ccc(S(=O)(=O)N2CCOCC2)cc1	2	-3	-3	7	29*
C[C@H](C(=O)N(C)C[C@@H]1OCc2ccccc2-c2c(n(C)c3ccccc23)C(=O)N([C@H](C)CO)C[C@H]1C)c1ccccc1	0	3	3	.	.
COc1cccc(CN(C)CCCn2ccc(NC(=O)OCc3ccccc3)nc2=O)c1	-4	-1	2	6	.
COc1ccc(S(=O)(=O)Nc2ccc3c(c2)CC(=O)N([C@H](C)CO)C[C@@H](C)[C@@H](CN(C)Cc2ccc(C(F)(F)F)cc2)O3)cc1	8	22*	-1	.	.
C[C@@H](O)C#Cc1ccc2c(c1)O[C@@H](CN(C)C(=O)CC1CC1)[C@@H](C)CN([C@@H](C)CO)S2(=O)=O	1	4	0	.	.
Cc1ccc(S(=O)(=O)N(C)C[C@H]2Oc3ccc(NC(=O)Nc4c(C)noc4C)cc3C(=O)N([C@H](C)CO)C[C@@H]2C)cc1	0	14	-6	.	.
COc1ccc(CCNC(=O)[C@H](C)NC(=O)N2CCn3c2nc2ccccc23)cc1OC	9	30*	-2	2	-3
CC1(C)CC(=O)C2=C(C1)NC(=S)C(C#N)C21CCCCC1 (stereo not drawn)	6	3	.	5	39*
CN(Cc1ccon1)C(=O)CC1C(=O)NCCN1Cc1ccccc1C(F)(F)F (stereo not drawn)	-3	-6	2	13	.
Cc1sc(NC(=O)CSC2=NCCS2)nc1-c1ccccc1	.	.	.	-4	1
CN1[C@@H]2c3ccc(-c4ccncc4)c(=O)n3C[C@@H]2[C@@H](CO)[C@@H]1C(=O)NCCc1ccccc1	0	-4	0	.	.
CN(CC(=O)Nc1ccc(S(N)(=O)=O)cc1)Cc1ccccc1F	-3	21*	-3	7	-4
O=C1C[C@@H](c2ccc(O[C@@H]3O[C@H](CO)[C@@H](O)[C@H](O)[C@H]3O)cc2)Oc2cc(O)ccc21	3	.	1	36*	0
COc1ccc2nc(Nc3nc(C)c(C(C)=O)s3)sc2c1	.	.	.	-5	3
C[C@H]1CN([C@@H](C)CO)C(=O)c2cccc(NS(=O)(=O)c3ccc(F)cc3)c2O[C@H]1CN(C)Cc1ccc(C(=O)O)cc1	0	-22	1	.	.
Cc1cccc(CS(=O)(=O)c2nnc([C@H](Cc3ccccc3)NC(=O)OC(C)(C)C)o2)c1	.	.	.	6	61*
C[C@H]1CN([C@@H](C)CO)C(=O)c2cccc(NS(C)(=O)=O)c2O[C@H]1CN(C)S(=O)(=O)c1cccs1	-2	6	2	.	.
SMILES	ERp5 block	SIRT5 inh	ERAP1 HTS inh	PDI turbidity	HDAC3 inhib
CN(C)S(=O)(=O)c1cccc(NC(=O)c2ccc(-n3cncn3)c([N+](=O)[O-])c2)c1	2	-1	5	2	3
C[C@@H]1CN([C@H](C)CO)C(=O)c2cccc(NC(=O)Nc3ccc(C(F)(F)F)cc3)c2O[C@@H]1CN(C)Cc1ccc(-c2ccccc2)cc1	-5	103*	4	.	.
O=C(CSCc1ccco1)c1cccs1	.	.	.	3	92*
COc1ccc(S(=O)(=O)Nc2ccc3c(c2)C(=O)N([C@@H](C)CO)C[C@H](C)[C@H](CN(C)S(=O)(=O)c2cccs2)OCCCC[C@H](C)O3)cc1	1	15*	3	.	.
Cc1ccc(C(=O)Nc2ccncc2)cc1[N+](=O)[O-]	2	-1	-2	0	5
Cc1cccc(S(=O)(=O)N2[C@@H]3CNC[C@H]2C3c2ccc(-c3ccccc3C)cc2)c1 (stereo partly drawn)	0	2	4	.	.
CN(C)C(=O)C[C@H]1C[C@H]2c3cc(NS(C)(=O)=O)ccc3O[C@H]2[C@H](CO)O1	68*	-14	0	.	.
C[C@H]1CN([C@@H](C)CO)C(=O)c2cccc(NS(C)(=O)=O)c2O[C@@H]1CN(C)Cc1ccccc1	1	3	2	.	.
C[C@@H]1CN([C@@H](C)CO)S(=O)(=O)c2ccc(/C=C/c3ccccc3)cc2O[C@@H]1CN(C)Cc1ccccc1	-1	19*	0	.	.
O=C(CCN=C1NS(=O)(=O)c2ccccc21)OCC(=O)c1ccccc1Cl	0	16*	6	-11	6
CCOc1ccccc1NC(=O)C1CCN(c2ccc(S(=O)(=O)N3CCCC3)cc2)CC1	-2	17*	0	6	.
C[C@@H]1CN([C@@H](C)CO)C(=O)c2cccc(NC(=O)C3CC3)c2O[C@@H]1CN(C)Cc1ccc(C(=O)Nc2ccccc2N)cc1	-4	17*	0	.	.
CC(C)NC(=O)c1cccc(Br)c1	2	28*	-1	4	-13
C[C@H](CO)N1C[C@H](C)[C@@H](CN(C)S(=O)(=O)c2cn(C)cn2)Oc2c(NC(=O)Nc3cccc4ccccc34)cccc2C1=O	-2	0	-1	.	.
O=C(C[C@H]1C[C@H]2c3cc(NC(=O)Nc4ccccc4)ccc3O[C@H]2[C@H](CO)O1)NC1CCCCC1	5	-1	-2	.	.
CCCCCCCCN1C(=O)[C@H](CC(=O)NCCCN2CCCC2=O)C[C@@]2(C(=O)OC)CC(C)(C)CC=C12	1	19*	22	.	.
COc1ccc(NC(=O)N(C)C[C@@H]2OCCCC[C@@H](C)Oc3ccc(NC(=O)c4ccccc4)cc3C(=O)N([C@H](C)CO)C[C@H]2C)cc1	8	7	-3	.	.
COc1cc(OC)c(C2CC(=O)N3CN(c4ccccc4C)CSC3=C2C#N)cc1OC (stereo not drawn)	.	.	.	.	2
CCN(CC)CC#CCC(O)(c1ccccc1)C1CCCC1 (stereo not drawn)	3	18*	11	1	-2

High-throughput results from PubChem BioAssay.
